Pf growth 48h: Primary qHTS for delayed death inhibitors of the malarial parasite plastid, 48 hour incubation | P. falciparum luciferase growth in erythrocytes, 48 h | Potency, µM (top dose mostly 28.7 µM), most hits filed as inhibitors | 310,000 tested, 5.9% active
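Firefly luciferase activity from engineered P. falciparum reports growth; inhibitors lower the luminescent signal. Cultures contained 2% hematocrit erythrocytes at 0.1% final parasitemia.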
HCV inhibitor: qHTS Assay for Inhibitors of Hepatitis C Virus (HCV) | Huh7.5.1 HCVcc-Cre infection, luciferase reporter, 44 h | Potency, µM (highest dose often 41.8 µM), hits mostly inhibitors | 340,000 tested, 3.4% active | AID 651820, 2012
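Reporter virus HCVcc-Cre (~0.5 moi) infects cells exposed to compound; seeding density 1,000 cells/well with 4 h settling beforehand. Luminescence, 15 sec read, taken 44 h post-infection following a 15 min RT substrate incubation.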
Pf growth 96h: Primary qHTS for delayed death inhibitors of the malarial parasite plastid, 96 hour incubation; P. falciparum luciferase reporter growth, 96 h; Potency, µM (highest dose often 28.7 µM), most hits filed as inhibitors; 320,000 tested, 6.9% active
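Two-generation exposure (96 h) targets delayed-death phenotype. Reporter parasites carrying integrated firefly luciferase, in red cells at 2% hematocrit and 0.05% parasitemia final, kept at 37 C, 5% CO2; luminescence loss indicates inhibition.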
AMA1-RON2 inh: qHTS for Inhibitors of AMA1-RON; Towards Development of Antimalarial Drug Lead: Primary Screen; Potency, µM (series often up to 58.2 µM), usual class: inhibitors; AlphaScreen AMA1-biotinylated RON2 peptide binding; Plasmodium falciparum AMA1 (3D7) - RON2 peptide interaction; 360,000 tested, 0.2% active; also: nearly all actives have a fitted effect of over 45% in size
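AMA1 (3D7) with his tag at 25 nM final met compounds first, then biotinylated RON2 peptide at 25 nM; detection used donor plus acceptor beads, 10 µg/mL apiece, read by AlphaScreen after 30 min at room temperature.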
AmpC detergent: qHTS Inhibitors of AmpC Beta-Lactamase (assay with detergent) | AmpC hydrolysis of nitrocefin, absorbance 480 nm, 0.01% Triton | 370,000 tested, 0.041% active | Potency, µM (series often up to 114 µM), most hits filed as inhibitors | P00811; also: nearly all actives have a fitted effect of over 25% in size
Target sequence (P00811 whole entry, looked up): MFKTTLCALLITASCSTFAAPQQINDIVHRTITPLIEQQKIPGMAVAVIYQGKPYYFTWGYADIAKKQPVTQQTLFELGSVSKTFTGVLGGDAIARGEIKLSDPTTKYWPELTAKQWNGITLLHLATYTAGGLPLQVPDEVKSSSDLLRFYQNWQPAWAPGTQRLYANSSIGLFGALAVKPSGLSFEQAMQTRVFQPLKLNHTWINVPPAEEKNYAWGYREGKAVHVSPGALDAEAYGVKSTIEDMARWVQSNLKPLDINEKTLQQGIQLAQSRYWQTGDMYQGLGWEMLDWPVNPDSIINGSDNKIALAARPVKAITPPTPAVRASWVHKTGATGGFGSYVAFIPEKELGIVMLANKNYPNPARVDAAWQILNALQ
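AmpC (5.3 nM in the dispensed reagent) in 20 mM phosphate pH 7.0 with 0.01% (detergent screen) or 0.0001% Triton X-100 was preincubated with compounds for 15 min at room temperature. Nitrocefin was then added from an 800 uM solution, and hydrolysis was followed at 480 nm.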
AmpC inh no detg: qHTS Inhibitors of AmpC Beta-Lactamase (assay without detergent). AmpC nitrocefin hydrolysis, absorbance 480 nm, 0.0001% Triton. Potency, µM (series often up to 57.1 µM), most hits filed as inhibitors. 330,000 tested, 0.52% active; also: nearly all actives have a fitted effect of over 20% in size
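AmpC (5.3 nM in the dispensed reagent) in 20 mM phosphate pH 7.0 with 0.01% (detergent screen) or 0.0001% Triton X-100 was preincubated with compounds for 15 min at room temperature. Nitrocefin was then added from an 800 uM solution, and hydrolysis was followed at 480 nm.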
Hits are given with their value; - = inactive; ? = inconclusive; . = no result given; [ ] = another dose, or the depositor's remark. Compounds with a hit are over-represented: about 11% of the library has one in this group of screens. Calls follow the shape of the dose curve; as a rule, active = well fitted curve in the direction sought with a large enough effect; inconclusive = small, poorly fitted or top-dose-only effect, or another doubt; inactive = no such curve, though single readings can be large; an effect the other way counts as inactive or inconclusive.

SMILES	Pf growth 48h	HCV inhibitor	Pf growth 96h	AMA1-RON2 inh	AmpC detergent	AmpC inh no detg
CCOc1ccc(N2C(=O)c3[nH]nc(-c4ccc(OC)cc4)c3C2c2cccs2)cc1 (centres undefined)	.	.	.	.	-	.
O=C(Nc1ncccc1O)c1ccc2c(c1)OCO2	9.3µM	-	4.1µM	-	-	-
COc1ccc(OC)c(C2=Nn3c(nnc3-c3ccncc3)SC2)c1	.	-	.	-	.	.
CC1CCN(c2cc3c(cc2F)c(=O)c(S(=O)(=O)c2cccc(Cl)c2)cn3Cc2ccccc2)CC1	.	.	.	.	-	.
O=C(CCCN1C(=O)/C(=C\c2cccs2)SC1=S)NNC(=O)c1ccncc1	-	-	-	-	-	-
C(=N\N1CCN(Cc2ccccc2)CC1)/c1cccnc1	-	-	6.6µM	?	-	-
O=C(CCN1CCCCCC1)c1ccccc1	-	-	?	-	-	-
O=C(N/N=C/c1cccnc1)c1ccccc1OCc1cccc(Br)c1	?	?	-	-	-	-
O=C(Nc1nc(-c2ccccc2)ns1)c1ccc(Cl)cc1	.	.	.	.	-	.
COc1ccccc1/C=C1/SC(=S)N(CCC(=O)Nc2cccnc2)C1=O	-	?	?	-	-	-
Cc1ccc(S(=O)(=O)NC(CC(=O)NC2CCCC2)c2ccco2)cc1 (centres undefined)	?	?	-	-	-	0.4µM
CCOC(=O)C1CCCN(S(=O)(=O)c2ccc(N3CCCCS3(=O)=O)cc2)C1 (centres undefined)	.	.	.	.	-	.
CCCCN(CCCC)C(=O)c1c[nH]c2ccc(S(=O)(=O)Nc3cccc(Cl)c3C)cc2c1=O	-	.	-	.	-	-
Cc1ccc(NC2CCCN(C(=O)c3ccoc3)C2)cc1C (centres undefined)	-	-	10µM	-	-	-
CN1C(=O)/C(=C/c2cccc(Cl)c2)Sc2ccc(C(=O)NCc3cccnc3)cc21	9.28µM	10µM	?	-	-	-
COc1cc(C2CC(=O)N(c3ccccc3)C3=C2C(=O)OC3)cc(OC)c1OC (centres undefined)	.	.	.	.	-	.
COc1cc(NC(=O)c2cc3cc4cc(OC)ccc4nc3o2)cc(OC)c1	.	.	.	.	-	.
O=C(NC1CC2CCC(C1)N2Cc1ccccc1)c1ccccc1Cl (centres undefined)	-	-	13µM	-	-	-
CCOC(=O)C1(Cc2ccccc2)CCN(Cc2cn(CC(=O)OC)c3ccccc23)CC1	?	-	5.22µM	-	-	-
O=C(NC1CCCCC1)C(c1ccccc1)N1CCc2ccccc21 (centres undefined)	.	-	11.7µM	?	-	-
CCN1C(=O)[C@@H]2[C@@H](c3ccc(-c4ccc(Cl)c(Cl)c4)c(OC)c3)N3CCC[C@@]3(C(=O)OC)[C@@H]2C1=O	5.2µM	10µM	0.83µM	?	-	-
COc1ccccc1C(=O)Nc1cc2c(cc1N1CCOCC1)n(C)c(=O)n2C	.	.	.	.	-	.
Cc1ccccc1C(=O)N(Cc1sccc1C)C1CCS(=O)(=O)C1 (centres undefined)	.	.	.	.	-	.
Cc1oc(-c2ccccc2F)nc1CS(=O)CC(=O)NCc1ccc(F)cc1 (centres undefined)	-	-	2.9µM	-	-	-
Cc1cccc(-c2nc(SCC(=O)Nc3ccc4c(c3)OCO4)c(-c3ccccc3)[nH]2)c1	.	.	.	.	-	.
SMILES	Pf growth 48h	HCV inhibitor	Pf growth 96h	AMA1-RON2 inh	AmpC detergent	AmpC inh no detg
Cc1ccccc1CNC(=O)Cn1c(=O)c2cccn2c2cccnc21	.	.	.	.	-	.
COc1ccccc1N1CCN(CC(=O)Nc2ccccc2C(=O)NCCc2ccccc2)CC1	?	?	?	-	-	-
Cc1nc(SCC(=O)OCc2ccccc2)c2c(=O)n(C)c(=O)n(C)c2n1	7.38µM	-	?	-	-	-
Cc1cc(Br)c2[nH]c3c(c2c1)CCCC3=O	.	10µM	-	-	-	-
Cc1ccc2cc3c(N)nn(C(=O)c4cccc(F)c4)c3nc2c1	.	.	.	.	-	.
CCOc1cccc(C(=O)N2CCCCC2c2cccnc2)c1 (centres undefined)	9.28µM	-	-	-	-	?
CCCCNc1nc(Nc2ccc(C)c(Cl)c2)c2cnn(C)c2n1	?	12.6µM	-	-	-	-
COc1ccc(NC2c3ccccc3C(=O)N2c2ccccn2)cc1Cl (centres undefined)	.	-	8.3µM	-	?	-
COc1ccc(OC)c2sc(N3CCN(C(=O)c4ccc5ncsc5c4)CC3)nc12	12µM	?	?	-	-	-
O=C(CCCCN1CCCCC1)c1ccc2c(c1)Cc1ccccc1-2	5.2µM	?	-	-	-	-
Cc1ccc(CN2CCN(/N=C\c3cccc([N+](=O)[O-])c3)CC2)cc1	-	-	-	14µM	-	-
O=C(NCCc1ccccc1)c1ccc(S(=O)(=O)N2CCCCC2)cc1	.	.	.	-	.	.
CC1(C)CC2(CC(c3cccs3)c3cc(Cl)c(O)cc3O2)NC(=S)N1 (centres undefined)	?	?	?	-	-	-
CCC1CN(C(=O)N2CCC(C(=O)NCCCc3ccccc3)CC2)c2ccccc2O1 (centres undefined)	.	.	.	.	-	.
COC(=O)c1c(C(=O)OC)c(-c2cccc(F)c2)n2c1CS(=O)C2 (centres undefined)	-	-	-	-	-	-
COc1ccc(/C=C/c2nc(C#N)c(N3CCC(C)CC3)o2)cc1OC	.	.	.	.	-	.
Cc1cccc(NC(=O)c2sc3ncnc(N(C)C4CCCCC4)c3c2C)c1C	.	.	.	.	-	.
CCO[C@@H]1OC(C(=O)N2CCCCCCC2)=C[C@H](C2CCCCC2)[C@H]1CCCO	10.4µM	?	?	-	-	-
CCOc1cccc2sc(N3CCN(C(=O)c4ccc5ncsc5c4)CC3)nc12	?	?	12µM	-	-	-

Assay outcomes from PubChem BioAssay.
